High-throughput results deposited in PubChem BioAssay by National Center for Advancing Translational Sciences (NCATS).
In the library only some 5.7% were active in any assay of this set; here they are far more common.
HP1b binding inh = HP1-beta chromodomain-methylated histone interaction inhibition | P83916 | AlphaScreen HP1-beta / biotin-H3K9me3 peptide binding | Potency, µM (highest dose often 114 µM), without a hit: top-dose activity change, negative = inhibition, usual class: inhibitors | 0.56% of 390,000 active | AID 540317; note: potency is the fitted concentration of half-maximal effect; nearly all actives have a fitted effect of over 70% in size
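AlphaScreen: HP1-beta (50 nM) preformed 30 min with biotin-H3(1-18)K9me3 peptide (50 nM) in PBS pH 7.4, 0.01% Tween-20. Compound added for 30 min at RT, then streptavidin donor/nickel chelate acceptor beads (10 ug/mL) for 30 min.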
PI5P4K alpha inh = PI5P4K alpha (human) kinase inhibition; AID 652105; PI5P4Kalpha enzyme, ADP-Glo luminescence, 60 min; hits give low values; max response, %; P48426; 1.2% of 330,000 active; active = max response of -50% or lower; inconclusive = between -30% and -50%; inactive = -30% or higher; note: value at the top dose of about 77 µM; % is set by controls: 0 for no effect and ±100 for the full control effect
Target sequence (P48426 whole entry, looked up): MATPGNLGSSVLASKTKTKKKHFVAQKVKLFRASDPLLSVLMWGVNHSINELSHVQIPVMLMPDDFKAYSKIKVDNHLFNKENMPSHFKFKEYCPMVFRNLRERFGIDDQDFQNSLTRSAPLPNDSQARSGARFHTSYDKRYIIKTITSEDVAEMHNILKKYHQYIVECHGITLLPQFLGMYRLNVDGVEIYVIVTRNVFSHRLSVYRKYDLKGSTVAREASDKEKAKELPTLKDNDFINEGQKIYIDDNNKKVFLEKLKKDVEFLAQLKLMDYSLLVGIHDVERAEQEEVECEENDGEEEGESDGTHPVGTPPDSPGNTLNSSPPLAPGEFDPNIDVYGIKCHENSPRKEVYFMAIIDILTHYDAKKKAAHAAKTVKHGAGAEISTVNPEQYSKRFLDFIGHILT
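Quantitative HTS of the MLSMR library against PI5P4Kalpha with substrate. ATP added last at 5 microM final; room temperature, 60 minutes. Remaining ATP depleted, ADP converted and read as luminescence.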
BAZ2B inh = BAZ2B (human) inhibition; Q9UIF8; AlphaScreen BAZ2B-H3K14Ac peptide displacement; Potency, µM (series often up to 114 µM), without a hit: at the highest dose activity change, negative = inhibition, usual class: inhibitors; 4.4% of 360,000 active; AID 504333; note: potency is the fitted concentration of half-maximal effect; % is set by controls: 0 for no effect and ±100 for the full control effect; nearly all actives have a fitted effect of over 60% in size
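Protein-peptide AlphaScreen: BAZ2B 50 nM, b-H3K14Ac 50 nM, 1x PBS pH 7.4 + 0.01% Tween-20. Preincubation 30 min RT; cpd 30 min RT (top 110 uM); beads 20 min RT, light-protected.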
JMJD2E inh = inhibitors of human JMJD2E histone demethylase; B2RXH2; JMJD2E catalytic domain, FDH-coupled NADH fluorescence (FDH is formaldehyde dehydrogenase); Potency, µM (doses to about 57.1 µM), for inactives: top-dose activity change, negative = inhibition, usual class: inhibitors; 1.6% of 230,000 active; active = well fitted inhibition curve with a large enough effect, not every such curve was filed as active; inconclusive = small, poorly fitted or top-dose-only effect, or another doubt; inactive = no such curve, though single readings can be large or run the other way;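 note: potency is the fitted concentration of half-maximal effect; 0% = wells with enzyme and -100% = buffer wells without enzyme; nearly all actives have a fitted effect of over 50% in size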
Target sequence (B2RXH2 1-337 limits assumed): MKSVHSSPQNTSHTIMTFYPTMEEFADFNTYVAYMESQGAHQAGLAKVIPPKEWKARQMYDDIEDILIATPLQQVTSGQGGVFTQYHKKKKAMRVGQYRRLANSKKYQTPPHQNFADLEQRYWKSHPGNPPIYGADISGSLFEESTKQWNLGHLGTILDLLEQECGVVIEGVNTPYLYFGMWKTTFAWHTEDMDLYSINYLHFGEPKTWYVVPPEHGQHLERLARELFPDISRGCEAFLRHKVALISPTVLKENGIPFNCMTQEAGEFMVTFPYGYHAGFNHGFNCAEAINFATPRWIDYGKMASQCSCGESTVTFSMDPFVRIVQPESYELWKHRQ
JMJD2A Tudor inh = JMJD2A Tudor domain (human) inhibition; 4.4% of 390,000 active; O75164; Potency, µM (titrated, usually from 114 µM), for the others: at the highest dose activity change, negative = inhibition, actives largely listed as inhibitors; AlphaScreen JMJD2A-Tudor / H3K4me3 peptide binding; note: potency is the fitted concentration of half-maximal effect; % is set by controls: 0 for no effect and ±100 for the full control effect; nearly all actives have a fitted effect of over 50% in size
L3MBTL1 inh = inhibitors of human L3MBTL1 | Q9Y468 | AlphaScreen L3MBTL1–H3K9me1 peptide binding | Potency, µM (top dose mostly 57.1 µM), inactives show at the highest dose activity, negative = inhibition, actives largely listed as inhibitors | 0.66% of 230,000 active | AID 485360; note: potency is the fitted concentration of half-maximal effect; % is set by controls: 0 for no effect and ±100 for the full control effect; nearly all actives have a fitted effect of over 60% in size
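L3MBTL1 (50 nM) pre-complexed 30 min with biotinylated H3(1-15)K9me1 peptide (75 nM), then compounds added for 30 min at room temperature; AlphaScreen streptavidin donor/nickel chelate acceptor beads (10 ug/mL final) read after 30 min dark incubation.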
The depositor's hits bear a star; [ ] = another dose, or the depositor's remark. Unless noted, calls come from the whole dose curve; as a rule, active = well fitted inhibition curve with a large enough effect; inconclusive = small, poorly fitted or top-dose-only effect; inactive = no such curve, though single readings can be large or run the other way.

For Cc1ccc(NS(=O)(=O)c2cc(NC(=O)C(C)Oc3ccccc3)ccc2C)c(C)c1 (stereo unspecified) the results were HP1b binding inh 25.6%, PI5P4K alpha inh -7.6, BAZ2B inh -36.3%, JMJD2E inh 5.8%, JMJD2A Tudor inh -24.8% and L3MBTL1 inh -8.1%.
COc1cc(OC)cc(C(=O)NCC(c2cccs2)S(=O)(=O)c2ccc(F)c(C)c2)c1 (stereo unspecified) was read as HP1b binding inh 31.0%, BAZ2B inh -20.7% and JMJD2A Tudor inh -2.0%.
Screening Cc1ccc(C(=O)Nc2nc(-c3ccccn3)cs2)cc1S(=O)(=O)N1CCOCC1 returned HP1b binding inh -29.6%, PI5P4K alpha inh inconclusive, BAZ2B inh 25.1µM*, JMJD2A Tudor inh -96.1% and L3MBTL1 inh inconclusive.
For C#CCOCCOCCOCCNc1nc(N2CCN(C(=O)[C@H](Cc3ccc(O)cc3)n3cc([C@@H](N)C(C)CC)nn3)CC2)nc(N2CCN(C(=O)[C@H](CCCCN)n3cc([C@@H](N)CO)nn3)CC2)n1 (stereo partly specified) the results were HP1b binding inh 40.4%, PI5P4K alpha inh -9.5, BAZ2B inh 50.1µM*, JMJD2E inh -0.2%, JMJD2A Tudor inh 39.8µM* and L3MBTL1 inh -25.4%.
Screening C/C(=N/Nc1ccc(C(=O)O)cc1)c1ccc2c(c1)Nc1ccccc1S2 returned HP1b binding inh inconclusive, PI5P4K alpha inh -23.2 and JMJD2A Tudor inh inconclusive.
`CCOC(=O)C1CCN(C(c2cccc(F)c2)c2c(O)cc(C)n(Cc3ccco3)c2=O)CC1` (stereo unspecified) gave HP1b binding inh 28.2%[57 µM], BAZ2B inh -22.8% and JMJD2A Tudor inh -29.5%.
Cc1c(NS(=O)(=O)c2cc(C(=O)NCCN(C)C)ccc2Cl)c(=O)n(-c2ccccc2)n1C was read as HP1b binding inh 10.5%, PI5P4K alpha inh -7.3, BAZ2B inh 79.4µM* and JMJD2A Tudor inh inconclusive.
Screening COC(=O)N1[C@H](C)C=C[C@]1(Cc1ccccc1)C(=O)NCc1ccc(N(C)C)cc1 returned JMJD2E inh 17.8µM*.
Screening COc1cc(N=Nc2ccccc2C(=O)O)ccc1O returned HP1b binding inh 13.5%, PI5P4K alpha inh -12.7, BAZ2B inh -33.7%, JMJD2E inh -3.1%, JMJD2A Tudor inh -7.2% and L3MBTL1 inh inconclusive.
For CCCCC[n+]1ccn(-c2nc3ccccc3nc2[N-]S(=O)(=O)c2ccccc2)c1 the results were HP1b binding inh 15.8%, PI5P4K alpha inh -5.5, BAZ2B inh 20µM*, JMJD2E inh inconclusive, JMJD2A Tudor inh -3.2% and L3MBTL1 inh 9.9%.
Screening CCSc1ccccc1C(=O)Nc1ccc(S(=O)(=O)NC(C)=O)cc1 returned HP1b binding inh 7.0%, PI5P4K alpha inh -11.6, BAZ2B inh -14.4%, JMJD2E inh 2.1%, JMJD2A Tudor inh 50.1µM* and L3MBTL1 inh 4.6%.
Cn1c(-c2ccccc2)cnc1NCc1ccc(F)cc1 was read as HP1b binding inh inconclusive, PI5P4K alpha inh -4.7, BAZ2B inh inconclusive, JMJD2A Tudor inh 35.5µM* and L3MBTL1 inh 0.8%.
For COCCNCc1ccc(Cl)cc1Cl the results were HP1b binding inh 72.4%, PI5P4K alpha inh 6.2, BAZ2B inh -22.6%, JMJD2E inh -0.8%, JMJD2A Tudor inh -6.9% and L3MBTL1 inh -2.0%.
Screening CCOc1ccc(-c2cnc(NCc3cccc4ccccc34)n2CCOC)cc1 returned HP1b binding inh inconclusive, PI5P4K alpha inh -11.4, BAZ2B inh 39.8µM*, JMJD2A Tudor inh 14.1µM* and L3MBTL1 inh -12.4%.
For Cn1nc(C(=O)NCc2ccccc2Cl)c2c1-c1ccccc1SC2 the results were HP1b binding inh 38.9%, BAZ2B inh -0.8% and JMJD2A Tudor inh -4.0%.
COCC(=O)N(C)C[C@H]1N[C@@](C)(C(=O)OC)[C@H]2C(=O)N(Cc3ccccc3)C(=O)[C@@H]12 was read as HP1b binding inh 30.6%, PI5P4K alpha inh -1.7, JMJD2A Tudor inh -22.5% and L3MBTL1 inh 7.6%.
O=C(Nc1nc2nc(-c3ccccc3)cc(=O)n2[nH]1)c1ccc(F)cc1 was read as HP1b binding inh 29.8%, BAZ2B inh 79.4µM*, JMJD2A Tudor inh -10.4% and L3MBTL1 inh -2.8%.
Screening Fc1ccc(OCCCCCN2CCCC2)cc1 returned HP1b binding inh 24.4%, BAZ2B inh 2.3%, JMJD2E inh 2.3%, JMJD2A Tudor inh -12.0% and L3MBTL1 inh -9.6%.
CCC(NC(=O)C(C)NC)C(=O)N1CCCC1C(=O)NC1CCCc2ccccc21 (stereo unspecified) was read as HP1b binding inh 50.2%, PI5P4K alpha inh -0.2, BAZ2B inh 1.0%, JMJD2A Tudor inh -11.3% and L3MBTL1 inh 6.5%.
For O=C(O)c1ccc(OCCn2ccnc2)cc1 the results were HP1b binding inh 17.2%, PI5P4K alpha inh -6.7, BAZ2B inh 79.4µM*, JMJD2E inh 2.0%, JMJD2A Tudor inh inconclusive and L3MBTL1 inh 6.9%.
`N#Cc1c(N(CCO)CCO)nc(N)c2c(N)nc3c(c12)CC(=O)N3CC1CCCO1` (stereo unspecified) gave HP1b binding inh -12.8%[57 µM], PI5P4K alpha inh -11.8, BAZ2B inh -12.9%, JMJD2E inh inconclusive, JMJD2A Tudor inh -25.7% and L3MBTL1 inh 1.3%.
`O=C(NCc1ccc2c(c1)CCN2C(=O)c1ccncc1)c1cccc(Cl)c1` gave HP1b binding inh 15.1%, BAZ2B inh -22.1% and JMJD2A Tudor inh -24.7%.
Screening CCC(CC)N1CCN(C(=O)c2cccc(Cl)c2)CC1 returned HP1b binding inh inconclusive, PI5P4K alpha inh -1.6, BAZ2B inh 56.2µM*, JMJD2A Tudor inh 20µM* and L3MBTL1 inh 0.5%.
For CCc1n[nH]c(=S)n1/N=C/c1ccc(-c2ccc(Br)cc2)o1 the results were HP1b binding inh 49.8%, PI5P4K alpha inh -4.2 and JMJD2A Tudor inh -14.7%.
CC1CC1C(=O)OCC(=O)Nc1ccc(N=Nc2ccccc2)cc1 (stereo unspecified) was read as HP1b binding inh inconclusive, PI5P4K alpha inh 25.6, BAZ2B inh 28.2µM*, JMJD2E inh -12.6%, JMJD2A Tudor inh -27.6% and L3MBTL1 inh -25.3%.
CCOc1cccc(C(=O)NC(=S)Nc2ccc(N3CCCC3)cc2)c1 was read as HP1b binding inh 14.1µM*, PI5P4K alpha inh 0.2, BAZ2B inh 8.91µM*, JMJD2E inh -7.6%, JMJD2A Tudor inh inconclusive and L3MBTL1 inh -28.0%.
Screening N#Cc1nc(-c2ccc(F)cc2)oc1NCCN1CCOCC1 returned HP1b binding inh 52.1%, PI5P4K alpha inh 2.7, BAZ2B inh -0.1%, JMJD2E inh inconclusive, JMJD2A Tudor inh -17.9% and L3MBTL1 inh 0.8%.
